Rows were chosen to be rich in hits. Some 1.8% of all compounds tested hit in one or more screens of this group.
HEK293 tox – cytotoxicity in counter-screen for GLP-1R inverse agonists | 410,000 compounds, 0.13% hits | Potency, µM (titrated, usually from 38.3 µM), for inactives: at the top dose activity change, negative = inhibition, most hits filed as inhibitors | HEK293 cAMP-luciferase reporter cells, luminescence, 24 h;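 further: loss of luciferase light is scored as toxicity; potency means the concentration at half of the fitted maximal effect; on the % scale 0 is the no-effect control and ±100 the full control effect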
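MLSMR compounds, 24 hr on cells at 37 deg C/5% CO2; luminescence after luciferase reagent (12 min RT). Inhibition counted as the undesired cytotoxic outcome.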
TRPML1 agonist – agonists of human TRPML1 channel; Q9GZU1; TRPML1-expressing cells, Ca2+ dye fluorescence, FDSS; activation, % (test concentration not listed); 410,000 compounds, 0.12% hits; in the data active means activation above about 50%; inconclusive means mostly about 30% to 49%; further: 0% is about no effect
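TRPML1-DL cells, Tet-induced overnight (~16 h, 37 degrees C), loaded 45-90 min at room temperature with Ca8 no-wash calcium dye plus quencher. FDSS fluorescence: 10 s baseline, compound pin-transfer, 110 s agonist read, then EC80 54-4 (4uM final) and 110 s antagonist read.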
GLP-1R agonist – activates the human GLP-1 receptor; P43220; 380,000 compounds, 0.007% hits; HEK293 GLP-1R CRE-luciferase, luminescence, 4-6 h; cells express a hypersensitive GLP-1R form; Potency, µM (top dose mostly 45.6 µM), inactives show top-dose activation, hits mostly activators; further: potency means the concentration at half of the fitted maximal effect; % of control where 0% means no effect
Target sequence (P43220 whole entry, looked up): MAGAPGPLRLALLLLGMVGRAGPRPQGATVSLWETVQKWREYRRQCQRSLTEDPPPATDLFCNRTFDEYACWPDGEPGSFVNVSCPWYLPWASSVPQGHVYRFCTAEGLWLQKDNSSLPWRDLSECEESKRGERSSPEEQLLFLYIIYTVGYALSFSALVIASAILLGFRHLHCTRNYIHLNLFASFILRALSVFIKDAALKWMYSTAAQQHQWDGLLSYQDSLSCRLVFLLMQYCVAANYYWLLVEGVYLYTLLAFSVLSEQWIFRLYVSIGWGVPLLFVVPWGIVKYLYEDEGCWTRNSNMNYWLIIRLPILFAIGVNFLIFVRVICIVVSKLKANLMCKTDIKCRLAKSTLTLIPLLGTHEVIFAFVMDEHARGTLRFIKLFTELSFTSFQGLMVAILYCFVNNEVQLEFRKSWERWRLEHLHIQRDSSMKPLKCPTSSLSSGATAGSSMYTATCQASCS
GLP-1R inv ag – acts as inverse agonist at human GLP-1 receptor; Potency, µM (titrated, usually from 38.3 µM), for inactives: at the top dose activity change, negative = inhibition, hits mostly inhibitors; P43220; 410,000 compounds, 1.6% hits; HEK293 GLP-1R CRE-luciferase, luminescence, 24 h; GLP-1R form is constitutively active; further: potency means the concentration at half of the fitted maximal effect; on the % scale 0 is the no-effect control and ±100 the full control effect; nearly all actives have a fitted effect of over 55% in size
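Inverse agonists were sought by their lowering of basal cAMP reporter luciferase output in HEK293 cells stably carrying constitutively active human GLP-1R, after 24 h compound treatment.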
TRPML1 blocker – human mucolipin-1 channel inhibition. Q9GZU1. TRPML1-inducible cells, Ca2+ dye fluorescence, FDSS; active compounds read low; inhibition of EC80 agonist-evoked calcium signal. activity change, negative = inhibition, % (test concentration not listed). 390,000 compounds, 0.02% hits. AID 624415; in the data active means activity change below about -50%; inconclusive means between about -30% and that limit;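 further: stimulus is agonist 54-4 at its EC80 concentration; on the % scale 0 is the no-effect control and ±100 the full control effect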
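Tet-induced TRPML1-DL cells loaded with Ca8 no-wash calcium dye were read kinetically on FDSS. Compound addition was followed by EC80 agonist 54-4 (4 uM final); inhibition was read over 110 s.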
Active calls of the source: *; u = inconclusive; x = not tested or not shown. Unless noted, the call rests on the fitted dose curve; in most records, active means well fitted curve in the direction sought with a large enough effect; inconclusive means small, poorly fitted or top-dose-only effect, or another doubt; inactive means no such curve, though single readings can be large; an effect the other way counts as inactive or inconclusive.

SMILES | HEK293 tox | TRPML1 agonist | GLP-1R agonist | GLP-1R inv ag | TRPML1 blocker
O=c1[nH]c2c(s1)C(c1ccccc1)C1C3CCC(C3)C1S2 (configuration not stated) | 41.4% | 1.3 | -0.2% | 6.31µM* | -10.5
CCOc1ccc(NC(=S)N(CCc2c(C)[nH]c3ccccc23)Cc2cccnc2)cc1 | 0.4% | -1.7 | -1.2% | 10µM* | -8.9
Cc1ccc(-c2nn(-c3cccc(F)c3)cc2CN(Cc2nccn2C)C(C)C)o1 | u | 2.6 | -0.1% | u | 13.9
Cc1ccc(CN2C(=O)c3ccccc3S(=O)(=O)c3ccc(C(=O)OCC4CCCO4)cc32)cc1 (configuration not stated) | 10.0% | 1.6 | x | 3.8% | 28.8
CCn1c(=O)c2cc(C(=O)NC3CCC(C)CC3)sc2c2ccccc21 (configuration not stated) | 3.3% | -0.3 | 6.5% | u | 12.4
O=[N+]([O-])c1ccc(C2CCCC/C2=N\OCc2cccc(F)c2)c([N+](=O)[O-])c1 (configuration not stated) | 20.9% | 0.3 | -3.8% | 10µM* | 22.4
CCSc1ncc(Cl)c(C(=O)N(Cc2ccccc2)c2ccc(OC)cc2)n1 | -12.5% | 3.9 | x | 5.62µM* | 59.9
COC(=O)C1(C(=O)OC)C[C@H](/C=C/c2ccccc2)N(Cc2ccccc2OC)[C@@H]1c1cccs1 | 32.4% | x | x | 10µM* | x
CCCCCCSc1ccc([C@H]2N[C@@](CC(C)C)(C(=O)OC)[C@H]3C(=O)N(CC)C(=O)[C@@H]23)cc1 | -16.0% | -0.9 | 9.3% | -6.8% | -6.1
CC[C@@H]1[C@H]2CCCC(=O)N3CC[C@@H](C[C@@H]1OC(=O)Nc1ccc4c(c1)OCO4)[C@@H]23 | x | -0.2 | x | x | x
Cc1ccc(C)c(NC(=O)CSc2c3c(nc4ccc(Cl)cc24)CCCC3)c1 | -20.7% | -0.6 | x | 9.8% | 1.5
O=C(Nc1cccc(Br)c1)c1ccc(CN2CCc3ccccc3C2)cc1 | -15.1% | 1.6 | 1.3% | 2.24µM* | 18.9
CC1=C(C(=O)Nc2ccccc2C(=O)N2CCCCC2)SCCO1 | 8.1% | -0.4 | -2.7% | -18.6% | -0.7
Cc1ccccc1Cn1c(=O)c2c(nc3n2CCCN3Cc2ccccc2)n(C)c1=O | 14.5% | 16.0 | 5.9% | 3.16µM* | -1.5
Cn1ccnc1SCC(=O)c1ccc(Cl)cc1 | -14.2% | -0.6 | 3.5% | 21.3% | -0.3
C[C@@H](O[C@H]1OCCN(Cc2n[nH]c(=O)[nH]2)[C@@H]1c1ccc(F)cc1)c1cc(C(F)(F)F)cc(C(F)(F)F)c1 | x | x | 4.9% | x | x
Cc1ccc2nc(/C=C/c3ccc(N(C)C)cc3)ccc2c1 | x | 19.5 | x | x | x
OCC1(Cc2ccccc2F)CCCN(Cc2c(F)ccc(F)c2F)C1 (configuration not stated) | 13.3% | -0.6 | 5.5% | 11.2µM* | 2.3
CC(C)(C)NCC(O)CON=C1c2ccccc2-c2ccccc21 (configuration not stated) | u | 0.2 | 1.6% | 3.98µM* | 5.8
COc1cccc(CC2(CO)CCCN(C/C=C/c3ccccc3OC)C2)c1 (configuration not stated) | -4.6% | 0.1 | 3.4% | u | 27.3
O=C(NN=C1c2ccccc2-c2ccccc21)c1ccccc1 | u | 1.0 | 7.9% | u | 0.4
Cc1ccc(CNC(=O)CN(c2ccc(Cl)cc2Cl)S(=O)(=O)c2ccccc2)cc1 | -10.4% | 3.8 | x | 10µM* | 72.3
Cc1ccn2c(Nc3ccccc3C)c(-c3ccc(N4CCOCC4)cc3)nc2c1 | -10.2% | 0.2 | x | 12.6µM* | 17.0
Cc1ccc2nc(-c3cc(-c4ccccc4)no3)cn2c1 | 8.7% | 1.3 | 4.8% | 3.98µM* | 19.4
O=C1C=CCC(/C=C/c2ccccc2)O1 (configuration not stated) | -15.4% | 2.4 | 4.9% | 2.51µM* | -7.2
SMILES | HEK293 tox | TRPML1 agonist | GLP-1R agonist | GLP-1R inv ag | TRPML1 blocker
CN(CC(=O)Nc1cccc(F)c1)C(=O)c1ccccc1Cc1ccccc1 | -24.2% | 0.2 | -1.3% | 12.6µM* | -2.4
CCCC/C=C/[C@H](C)[C@@](C)(COC(=O)c1ccc(Br)cc1)Cc1ccccc1 | x | 0.2 | x | x | -1.8
COc1ccc(NS(=O)(=O)c2cccc(NC(=O)c3ccc(S(=O)(=O)N4CCCCCC4)cc3)c2)cc1 | -4.8% | 0.6 | 0.8% | 7.94µM* | -0.2
CC1CCN(CC(=O)Nc2cccc(C(=O)Nc3cccc(C(F)(F)F)c3)c2)CC1 | u | 0.7 | 16.2% | 3.16µM* | 21.5
O=C(OCc1ccccc1)N1CCC2CC1c1cc(NCCc3ccccc3)ccc12 (configuration not stated) | 21.6% | 2.4 | -4.5% | 11.2µM* | -6.8
O=C(CSc1ccccc1)N(c1ccc(Br)cc1)c1nccs1 | -1.1% | 2.7 | 13.2% | 11.2µM* | -3.6
CCOc1ccccc1NC(=O)N(C)CCc1c(C)nn(CC)c1C | 2.8% | 1.1 | x | -13.2% | -21.5
O=C1COc2ccc(-c3cc(-c4ccc(F)cc4)c4c(n3)-c3ccccc3OC4)cc2N1 | 5.1% | -0.3 | -0.8% | 17.3% | 21.5
CC1CCC/C=C/C(=O)c2c(O)cc(O)cc2CC(=O)O1 (configuration not stated) | u | x | -10.3% | 5.01µM* | x
CCOc1ccccc1CNC(=O)c1ccc2c(c1)sc1nc(-c3cccc(OC)c3)cn12 | -3.4% | 0.1 | x | -7.2% | 12.4
Cc1cc(Cl)ccc1OCC(=O)N(Cc1ccco1)Cc1ccccc1F | 7.1% | 3.6 | x | 11.2µM* | 38.9
Cc1ccc(NC(=O)c2c(-c3c(F)cccc3Cl)noc2C)cc1F | -5.6% | 2.2 | 4.0% | 3.98µM* | 9.4
CC(C)(C)OC(=O)N1CCC(c2c(C(=O)N3CCN(c4ccc(Cl)cc4)CC3)cnn2-c2ccc(F)cc2F)CC1 | 0.6% | -0.1 | x | -3.9% | -10.2
C=CCc1cc(C=O)cc(OCC)c1OCc1ccc(Cl)cc1 | -6.3% | 4.0 | -3.5% | u | 26.6
CCCC/C=C/[C@H](c1ccccc1)[C@H](CO)Cc1ccccc1 | x | 3.2 | x | x | 7.0
Cc1ccc(C(=O)C=CC=Cc2ccccc2)cc1 | 6.3% | 1.0 | -0.7% | -7.6% | 11.1
Cc1cnc2ccc(I)cc2c1/C=C/c1ccc(N(C)C)cc1 | x | 3.3 | x | x | x
COc1ccccc1C(=O)Nc1nnc(SCc2cc(=O)c3cc(Cl)ccc3[nH]2)s1 | -0.2% | -0.1 | x | 5.7% | -0.2
O=C(COc1cccc(C(F)(F)F)c1)Nc1ccccc1N1CCCCC1 | -4.0% | 0.0 | -17.0% | 7.4% | -11.6
COc1ccc(NC(=O)N(C)[C@H]2C[C@H]3c4[nH]c5ccc(-c6ccc7c(c6)OCO7)cc5c4CCN3C[C@H]2[C@H](C)O)cc1 | u | -0.3 | -6.0% | u | -12.3
